# Measurements published in PubChem BioAssay.
# Inconclusive results are not listed. The list shows a part of the results. Active and inactive are the calls of the source.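 How the source made its calls, unless noted: active means GFP response above 150% of the DMSO control; inconclusive means Fewer than 70 cells counted for a yeast strain; inactive means the rest.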
# Legend:
# [1] = yeast TOR pathway RPL19A-GFP modulators, primary screen, cell-based, S. cerevisiae, multiplex flow cytometry (AID 1862; in the data active means percent of DMSO control GFP below about 86%;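 further: lower values mimic rapamycin by blocking the RPL19A rise seen in DMSO cells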); conditions: S. cerevisiae RPL19A-GFP strain, flow cytometry fluorescence, 3 h; at 10 µM; stronger effect = lower value
# [2] = modulators of MEP2-GFP levels in yeast, primary screen, S. cerevisiae, multiplex flow cytometry (AID 1867;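 active means GFP response, as percent of the DMSO control, above the screen-wide mean plus 3 SD, about 139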;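 further: median GFP channel fluorescence of barcode-gated MEP2-GFP cells measured by flow cytometry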); conditions: S. cerevisiae MEP2-GFP strain, 3 h, at 10 µM, stronger effect = higher value, 100% means same as DMSO wells
# [3] = modulators of CIT2-GFP expression in yeast, primary screen, S. cerevisiae, GFP fusion, multiplex flow cytometry (AID 1870;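 active means percent response above a set limit, the screen-wide mean plus 3 SD, cut at about 130% in these data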;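 further: barcoded CIT2-GFP strain pooled with four other GFP strains with rapamycin as positive control; median GFP fluorescence per well over plate mean of DMSO wells so 100% = DMSO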); conditions: 3 h, at 10 µM, stronger effect = higher value
# [4] = modulators of LAP4-GFP expression in yeast, primary screen, S. cerevisiae, multiplex flow cytometry (AID 1873;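 active means GFP signal, as percent of the solvent control, above the screen mean plus 3 SD, about 149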); conditions: 3 h, at 10 µM, stronger effect = higher value
# [5] = modulators of AGP1-GFP expression in yeast TOR pathway, primary screen, cell-based, multiplex flow cytometry, S. cerevisiae (AID 1887;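 active means GFP signal above the screen-wide mean plus 3 SD, that is over about 124.5% of the solvent control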;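 further: AGP1-GFP fusion strain of S. cerevisiae within a five-strain barcoded multiplex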); conditions: 3 h, at 10 µM, stronger effect = higher value
# [6] = RPL19A-GFP modulators, yeast TOR pathway, confirmation, cell-based, S. cerevisiae, flow cytometry, cherry picks, mother/daughter gates (AID 2270;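 active means GFP response below 50% of the DMSO control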); conditions: S. cerevisiae RPL19A-GFP strain, 3 h, at 10 µM, stronger effect = lower value, 100 = same GFP as DMSO wells
# [7] = LAP4-GFP expression modulators in yeast, confirmation, cell-based, cherry picks, flow cytometry, mother/daughter gates (AID 2271;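 active means GFP response above 150% of the DMSO control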;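 further: ratio of sample to DMSO plate mean so 100% equals DMSO level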); conditions: S. cerevisiae LAP4-GFP strain, 3 h, at 10 µM, stronger effect = higher value, 100 means same as DMSO control
# [8] = modulators of MEP2-GFP levels in yeast, confirmation, S. cerevisiae, flow cytometry GFP, cherry picks (AID 2272);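 further: ratio of well signal to plate DMSO mean so 100% equals DMSO level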; conditions: S. cerevisiae MEP2-GFP strain, 3 h, at 10 µM, stronger effect = higher value
# [9] = modulators of CIT2-GFP expression in yeast, confirmation, S. cerevisiae, GFP fusion, cherry picks, mother/daughter gates (AID 2274;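 active means GFP response above 150% of the DMSO level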); conditions: S. cerevisiae CIT2-GFP strain, flow cytometry, 3 h, at 10 µM, stronger effect = higher value
# [10] = inhibitors of CD8+ T cell-vesicle binding, pilot screen, LFA-1/ICAM-1 modulator project, MLPCN validation set, flow cytometry (AID 2523;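 active means response below a set limit, under 55% cells CD8-positive and vesicle-bound, and CD8 cells' 90th-percentile brightness under 279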;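 on vesicle binding response: mean PE anti-B7-1 fluorescence of CD8+ cells relative to row control; 100% = QL9-loaded vesicles with DMSO vehicle in the same plate row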); conditions: 2C mouse CD8+ T cells, at 7 µM, stronger effect = lower value; double positive events: measured here: CD8+/vesicle+ event percentage
# [11] = disruption of biotin probe capture by avidin, counter-screen for RGS protein interaction modulators, biochemical, flow cytometry, bead-based (AID 1783;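 active means inhibition above 50%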;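 further: median green fluorescence of gated singlet beads compared with DMSO control wells; 0% = DMSO wells and 100% = complete loss of bead fluorescence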); conditions: streptavidin beads, fluorescein-biotin binding; at 10 µM, stronger effect = higher value
# [12] = target: Guanine nucleotide-binding protein G(o) subunit alpha (Homo sapiens) (UniProt P09471); assay: RGS8-Galphao binding modulators, confirmation, biochemical, multiplexed bead flow cytometry, single concentration (AID 1836; in the data active means binding response below about 72% or above about 130%; inactive means in between;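 further: Galphao activated as GDP AlF4 complex before binding bead RGS8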); conditions: bead-based flow cytometry RGS8-Galphao binding, fluorescence; at 10 µM; actives lie on both sides
# Guanine nucleotide-binding protein G(o) subunit alpha (Homo sapiens), sequence (P09471 whole entry, looked up): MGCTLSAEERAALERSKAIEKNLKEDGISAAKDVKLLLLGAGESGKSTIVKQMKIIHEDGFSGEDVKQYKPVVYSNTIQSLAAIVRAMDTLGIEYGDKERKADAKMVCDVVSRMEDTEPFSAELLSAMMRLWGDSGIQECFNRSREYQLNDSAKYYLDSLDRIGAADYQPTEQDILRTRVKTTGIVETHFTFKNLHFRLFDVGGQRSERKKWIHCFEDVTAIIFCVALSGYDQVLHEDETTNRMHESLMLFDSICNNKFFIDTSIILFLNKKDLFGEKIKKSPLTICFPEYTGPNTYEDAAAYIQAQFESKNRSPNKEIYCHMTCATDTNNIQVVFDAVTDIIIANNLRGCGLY
# [13] = target: Guanine nucleotide-binding protein G(o) subunit alpha (Homo sapiens) (UniProt P09471); assay: RGS7-Galphao binding modulators, confirmation, biochemical, multiplexed bead flow cytometry, single concentration (AID 1837; in the data active means response below about 75% or above about 130%; inactive means in between;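 further: fluorescent Galphao activated with GDP and aluminum fluoride binding bead-coupled RGS7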); conditions: bead-based flow cytometry RGS7-Galphao binding; at 10 µM; actives lie on both sides
# [14] = target: Regulator of G-protein signaling 16 (Homo sapiens) + Guanine nucleotide-binding protein G(o) subunit alpha (Homo sapiens) (UniProt O15492+P09471); assay: modulators of RGS16-Galphao protein binding, confirmation, biochemical, single concentration, multiplexed bead flow cytometry (AID 1838; in the data active means response below about 74% or above about 130%; inactive means in between;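 further: Galphao activated as the GDP aluminium fluoride complex binding bead-coupled RGS16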); conditions: bead-based flow cytometry, at 10 µM, actives lie on both sides
# Regulator of G-protein signaling 16 (Homo sapiens) + Guanine nucleotide-binding protein G(o) subunit alpha (Homo sapiens), sequence (O15492 whole entry, looked up): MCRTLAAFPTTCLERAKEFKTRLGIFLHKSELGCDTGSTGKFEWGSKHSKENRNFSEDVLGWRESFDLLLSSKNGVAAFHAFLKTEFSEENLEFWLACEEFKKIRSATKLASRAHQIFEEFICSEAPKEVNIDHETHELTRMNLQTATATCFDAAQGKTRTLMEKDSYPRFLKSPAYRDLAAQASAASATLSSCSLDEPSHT
# Regulator of G-protein signaling 16 (Homo sapiens) + Guanine nucleotide-binding protein G(o) subunit alpha (Homo sapiens), sequence (P09471 whole entry, looked up): as the sequence (P09471 whole entry, looked up) above
# [15] = target: Guanine nucleotide-binding protein G(o) subunit alpha (Homo sapiens) (UniProt P09471); assay: modulators of RGS4-Galphao protein binding, confirmation, biochemical, single concentration, multiplexed bead flow cytometry (AID 1840; in the data active means binding response below about 74% or above about 130%; inactive means in between); conditions: at 10 µM, actives lie on both sides
# [16] = target: Guanine nucleotide-binding protein G(o) subunit alpha (Homo sapiens) + Regulator of G-protein signaling 19 (Homo sapiens) (UniProt P09471+P49795); assay: regulators of RGS19-Galphao binding, confirmation, biochemical, single point, multiplexed bead flow cytometry (AID 1841; in the data active means response below about 50% or above about 160%; inactive means in between;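 further: 100% = no compound control and 0% = blank background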); conditions: bead-based flow cytometry RGS19-Galphao binding; at 10 µM; actives lie on both sides
# Guanine nucleotide-binding protein G(o) subunit alpha (Homo sapiens) + Regulator of G-protein signaling 19 (Homo sapiens), sequence (P09471 whole entry, looked up): as above
# Guanine nucleotide-binding protein G(o) subunit alpha (Homo sapiens) + Regulator of G-protein signaling 19 (Homo sapiens), sequence (P49795 whole entry, looked up): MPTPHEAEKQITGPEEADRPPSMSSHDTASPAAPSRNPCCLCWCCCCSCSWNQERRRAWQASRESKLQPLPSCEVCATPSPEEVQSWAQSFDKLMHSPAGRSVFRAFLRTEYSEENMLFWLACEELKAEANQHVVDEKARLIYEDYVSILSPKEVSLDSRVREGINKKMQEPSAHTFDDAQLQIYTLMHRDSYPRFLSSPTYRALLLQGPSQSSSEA
# [17] = target: Regulator of G-protein signaling 16 (Homo sapiens) (UniProt O15492); assay: modulators of RGS–Galpha-o binding, primary screen, biochemical, multiplexed beads, flow cytometry, RGS4/7/8/16/19 (AID 1504); conditions: multiplexed bead flow cytometry, measured here: RGS16 interaction, at 10 µM;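 further: fluorescently labeled Galpha-o bound to GDP with aluminium fluoride binding biotinylated RGS beads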
# [18] = target: Regulator of G-protein signaling 19 (Homo sapiens) (UniProt P49795); assay: as above; conditions: multiplexed bead flow cytometry, measured here: RGS19 interaction, at 10 µM
# [19] = target: Regulator of G-protein signaling 7 (Homo sapiens) (UniProt P49802); assay: as above; conditions: multiplexed bead flow cytometry, measured here: RGS7 interaction, at 10 µM
# [20] = target: Regulator of G-protein signaling 8 (Homo sapiens) (UniProt P57771); assay: as above; conditions: multiplexed bead flow cytometry, measured here: RGS8 interaction, at 10 µM
# [21] = measured here: daughter cell gate
# [22] = measured here: mother cell gate
# [23] = measured here: daughter cell gate response
# [24] = measured here: mother cell gate response
smiles,measurement,setting,value
O=[N+]([O-])c1cccc2cn[nH]c12,percent of DMSO control GFP,[1],94.4% (inactive)
same,GFP response vs DMSO,[2],155% (active)
same,percent response of DMSO control,[3],114% (inactive)
same,GFP response vs DMSO,[4],91.3% (inactive)
same,"GFP response, % of DMSO",[5],94.2% (inactive)
same,GFP response vs DMSO,[6],97.3% (inactive)
same,GFP response vs DMSO,[6]; [21],96.4%
same,GFP response vs DMSO,[6]; [22],95.2%
same,GFP response relative to DMSO,[7],98.9% (inactive)
same,GFP response relative to DMSO,[7]; [23],97.5%
same,GFP response relative to DMSO,[7]; [24],99.5%
same,GFP response vs DMSO,[8],106% (inactive)
same,"GFP response, % of DMSO",[9],103% (inactive)
same,"GFP response, % of DMSO",[9]; [21],101%
same,"GFP response, % of DMSO",[9]; [22],103%
same,double positive events,[10],51.9%
same,vesicle binding response,[10],56% (active)
C=CCNc1nc(N)c(C(=C(C#N)C#N)c2ccccc2)s1,inhibition,[11],0.8% (inactive)
same,binding response (% of control),[12],98.2% (inactive)
same,response (percent of control binding),[13],87.1% (inactive)
same,response (% of control binding),[14],99% (inactive)
same,binding response (% of control),[15],95.9% (inactive)
same,response (percent of control binding),[16],113% (inactive)
CCOC(=O)C(Cc1cc(C(C)=O)ccc1OC(C)C)C(=O)OCC,percent of DMSO control GFP,[1],93% (inactive)
same,GFP response vs DMSO,[2],142% (active)
same,percent response of DMSO control,[3],110% (inactive)
same,GFP response vs DMSO,[4],85.3% (inactive)
same,"GFP response, % of DMSO",[5],89.1% (inactive)
same,GFP response vs DMSO,[6],101% (inactive)
same,GFP response vs DMSO,[6]; [21],101%
same,GFP response vs DMSO,[6]; [22],102%
same,GFP response relative to DMSO,[7],97.7% (inactive)
same,GFP response relative to DMSO,[7]; [23],95%
same,GFP response relative to DMSO,[7]; [24],99.5%
same,GFP response vs DMSO,[8],99.5% (inactive)
same,"GFP response, % of DMSO",[9],96.4% (inactive)
same,"GFP response, % of DMSO",[9]; [21],98.3%
same,"GFP response, % of DMSO",[9]; [22],96.8%
same,double positive events,[10],58.5%
same,vesicle binding response,[10],151% (inactive)
CCCCN(CCCC)CCCOC(=O)c1ccc(N)cc1,percent of DMSO control GFP,[1],92% (inactive)
same,GFP response vs DMSO,[2],150% (active)
same,percent response of DMSO control,[3],115% (inactive)
same,GFP response vs DMSO,[4],82% (inactive)
same,"GFP response, % of DMSO",[5],81.7% (inactive)
same,GFP response vs DMSO,[6],97.6% (inactive)
same,GFP response vs DMSO,[6]; [21],97.4%
same,GFP response vs DMSO,[6]; [22],98%
same,GFP response relative to DMSO,[7],94.1% (inactive)
same,GFP response relative to DMSO,[7]; [23],97.6%
same,GFP response relative to DMSO,[7]; [24],94%
same,GFP response vs DMSO,[8],98.3% (inactive)
same,"GFP response, % of DMSO",[9],99.7% (inactive)
same,"GFP response, % of DMSO",[9]; [21],101%
same,"GFP response, % of DMSO",[9]; [22],99.7%
same,double positive events,[10],64.8%
same,vesicle binding response,[10],181% (inactive)
Cc1cc2nc(C)n(CCCNC(=O)Nc3ccccc3)c2cc1C,RGS16–Galpha-o binding response,[17],283%
same,RGS19–Galpha-o binding response,[18],94.8%
same,RGS7–Galpha-o binding response,[19],180%
same,RGS8–Galpha-o binding response,[20],170%
same,inhibition,[11],-0.5% (inactive)
same,binding response (% of control),[12],102% (inactive)
same,response (percent of control binding),[13],104% (inactive)
same,response (% of control binding),[14],103% (inactive)
same,binding response (% of control),[15],104% (inactive)
same,response (percent of control binding),[16],97.2% (inactive)
O=C(O)CCNC(=O)c1ccccc1,percent of DMSO control GFP,[1],90% (inactive)
same,GFP response vs DMSO,[2],151% (active)
same,percent response of DMSO control,[3],101% (inactive)
same,GFP response vs DMSO,[4],82% (inactive)
same,"GFP response, % of DMSO",[5],91% (inactive)
same,GFP response vs DMSO,[6],98.7% (inactive)
same,GFP response vs DMSO,[6]; [21],97.5%
same,GFP response vs DMSO,[6]; [22],98.1%
same,GFP response relative to DMSO,[7],103% (inactive)
same,GFP response relative to DMSO,[7]; [23],102%
same,GFP response relative to DMSO,[7]; [24],103%
same,GFP response vs DMSO,[8],102% (inactive)
same,"GFP response, % of DMSO",[9],97.8% (inactive)
same,"GFP response, % of DMSO",[9]; [21],98.3%
same,"GFP response, % of DMSO",[9]; [22],98%
same,double positive events,[10],65.7%
same,vesicle binding response,[10],186% (inactive)
